# Results as given in PubChem BioAssay AID504773 (Broad Institute, 2011).
# Potency and affinity values are given separately. Values without a mark were called inactive.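 Rule for the calls: active = polarization signal falls with dose and the fitted half-maximal concentration is at or below ten times the sample's top valid dose; inconclusive = flat curve at 30 to 70% inhibition, or poor fit; inactive = signal rises, flat within 30%, or potency beyond limit.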
# Biological target: Golgi-associated PDZ and coiled-coil motif-containing protein (Homo sapiens) (UniProt Q9HD26)
# Assay: potency against CAL PDZ-peptide interaction – biochemical, fluorescence polarization, Cerulean-tagged CAL PDZ, cherry-picks, dose response (AID 504773);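 note: 0% = DMSO neutral wells and -100% = excess unlabeled competitor peptide wells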
# Details: CAL PDZ-peptide binding, 1 h; series mostly up to 50 µM; activity change, negative = inhibition: at the top concentration
row,Compound,"activity change, negative = inhibition [%]"
1,COc1ccc(CNCCc2c[nH]c3ccccc23)c(OC)c1OC,8.02
2,COc1cc(C)cc(CN2CC=C(c3ccccc3)CC2)c1O,9.35
3,COc1cc(/C=C2\C(=O)NC(=O)N(c3ccccc3)C2=O)c([N+](=O)[O-])cc1OC,4.94
4,Cn1c(=O)c2c(nc(-c3ccc(N(CCCl)CCCl)cc3)n2C)n(C)c1=O,1.8
5,CC(C)CN1CCN(Cc2cccc3c2OCO3)CC1CCO (stereo unspecified),6.14
6,O=c1[nH]c(CN2CC=C(c3ccccc3)CC2)nc2scc(-c3ccccc3)c12,6.71
7,CSC1=NP(=S)(SC)N2CCCC2=C1C#N (stereo unspecified),13.6
8,O=C(c1ccc(F)cc1Cl)N1CCC2(CC1)OCCO2,20.1
9,O=C1CN=C(c2ccccc2)c2oc3ccc(Br)cc3c2N1,11.9
10,c1ccc2[nH]c(CCNC3CCCCC3)nc2c1,7.1
11,Cc1cc(C)c(C(=O)N2CCC3(CC2)OCCO3)c(C)c1,-7.3
